Hits are enriched below; roughly 6.5% of the tested compounds scored in any of these assays.
HepG2 viability = qHTS for Inhibitors of TGF-b: Cytotox Counterscreen; HepG2 CAGA-GFP viability, ATP luminescence, 18 h; Potency, µM (top dose mostly 46.1 µM), actives largely listed as cytotoxic; 410,000 tested, 0.76% active
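HepG2 CAGA-GFP cells (1000/well, DMEM with 1% FBS) received compound, then TGF-beta at 500 pg/mL final, and were incubated 18 hours at 37 degrees C. Viability was read by CellTiter-Glo luminescence. Media-only wells were set as complete cell-killing and DMSO as no toxicity.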
Giardia kill = Small Molecules that selectively kill Giardia lamblia: qHTS. Giardia lamblia trophozoite viability. activity change, % at 7.66 µM, hits read low. 340,000 tested, 0.15% active. AID 540267, 2011; in the data active means activity change below about -80%; inconclusive means between about -30% and that limit;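 further: parasites exposed to compound for two days anaerobically before the ATP read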
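Trophozoites 100 cells/well + cpd; 48 hrs, 37 deg C, anaerobic. ATPLite 1-Step added, 15-30 min RT, luminescence read (ATP-based viability).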
IL1B secr inh = qHTS for Inhibitors of Inflammasome Signaling: IL-1-beta AlphaLISA Primary Screen; THP-1 LPS/ATP IL-1B secretion, AlphaLISA, 16 h; stronger effect = lower value; activity change, % at 57.5 µM; AID 743279, 2014; 360,000 tested, 4.7% active; in the data active means activity change below about -50%; inconclusive means mostly about -30% to -49%
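THP-1 cells pretreated 1 hr with compounds (up to 57.5 uM final), then stimulated with LPS (250 ng/mL final) plus ATP (1.25 mM final); secreted IL-1B measured by AlphaLISA after 16 hr, decreased signal indicating inhibition.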
HT1080 IDH1KD tx = qHTS for induction of synthetic lethality in tumor cells producing 2HG: qHTS for the HT-1080-IDH1KD cell line | HT-1080 IDH1 knockdown viability, ATP luminescence, 48 h | Potency, µM (doses to about 46.1 µM), most hits filed as cytotoxic | 360,000 tested, 2% active
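Knockdown cells (IDH1KD HT-1080) received compounds 2 h after plating at 750 cells/well and were kept 48 h at 37 °C in 5% FBS RPMI. A CellTiter-Glo luminescence read gave % activity for curve fitting.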
TGFb inhibitor = qHTS for Inhibitors of TGF-b; HepG2 CAGA-GFP TGF-b/SMAD3 reporter, GFP fluorescence, 18 h; TGF-beta stimulated, 500 pg/mL final; Potency, µM (highest dose often 46.1 µM), most hits filed as inhibitors; 410,000 tested, 1.2% active; further: nearly all actives have a fitted effect of over 65% in size
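Smad-responsive CAGA-GFP expression was quantified in HEPG2 cells exposed to compounds and 500 pg/mL final TGF-beta for 18 h at 37 degrees C; unstimulated wells defined full inhibition.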
HT1080NT lethal = qHTS for induction of synthetic lethality in tumor cells producing 2HG: qHTS for the HT-1080-NT fibrosarcoma cell line; HT-1080-NT fibrosarcoma viability, CellTiter-Glo ATP luminescence, 48 h; Potency, µM (doses to about 46.1 µM), hits mostly cytotoxic; 360,000 tested, 1.6% active;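 further: NT is the 2HG producing partner of a matched IDH1 knockdown line; nearly all actives have a fitted effect of over 55% in size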
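Compounds were tested in concentration-response format on HT-1080-NT cells for 48 hours at 37 degrees C. Cell viability came from CellTiter-Glo luminescence; curves were classified by r2, response magnitude and activity.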
Each line names hits and unclear results; the compound was inactive in the other large screens. Unless noted, the call rests on the fitted dose curve; in most records, active means well fitted curve in the direction sought with a large enough effect; inconclusive means small, poorly fitted or top-dose-only effect, or another doubt; inactive means no such curve, though single readings can be large; an effect the other way counts as inactive or inconclusive.

Cc1c(C#N)c(N)nc(Cl)c1C#N	Giardia kill inconclusive, IL1B secr inh -168, HT1080 IDH1KD tx inconclusive, HT1080NT lethal inconclusive
O=S1(=O)CCOCCCN1Cc1cccc(Cl)c1	none (no result: Giardia kill, IL1B secr inh, HT1080 IDH1KD tx, HT1080NT lethal)
COc1ccc(/C=C(/NC(=O)c2ccccc2)C(=O)N/N=C/c2ccc3c(c2)OCO3)cc1OC	IL1B secr inh -69, HT1080NT lethal inconclusive
OC1CCN(Cc2cn(Cc3ccccc3)nc2-c2cc3ccccc3o2)CC1	IL1B secr inh inconclusive
C=CC(C)N1C(=O)S/C(=C\c2ccc(N3CCOCC3)cc2C)C1=O (stereo not given)	IL1B secr inh -77
CC(C)(C)C(=O)Cn1ncc(Br)c(Br)c1=O	IL1B secr inh -100, HT1080 IDH1KD tx inconclusive, TGFb inhibitor inconclusive, HT1080NT lethal inconclusive
CC(C)(C)c1ccc(OCC(=O)N/N=C/c2ccsc2)cc1	none
COc1ccc(NC(=O)c2cc(-c3cc(Cl)ccc3OC)n[nH]2)c(C)c1	IL1B secr inh inconclusive, HT1080 IDH1KD tx inconclusive, HT1080NT lethal inconclusive (no result: Giardia kill)
CC(C)OC(=O)CSc1nnc(COc2ccc([N+](=O)[O-])cc2)n1C	IL1B secr inh -98
O=C1CCc2cc(S(=O)(=O)N3CCN(c4ccc(F)cc4)CC3)cc3c2N1CC3	none
O=C(CSc1nnc2ccc(-c3ccccn3)nn12)NCCc1ccccc1	none
Cc1cc(SCC(=O)Nc2cccc(S(=O)(=O)NC3=NCCCCC3)c2)c(C)cc1Br	IL1B secr inh -64, HT1080 IDH1KD tx 13µM, TGFb inhibitor inconclusive, HT1080NT lethal inconclusive
COc1ccc(NC(=O)NC2CCCc3ccccc32)c(OC)c1 (stereo not given)	none
NC(=O)c1ccsc1NC(=O)c1ccc([N+](=O)[O-])o1	Giardia kill -95.3, IL1B secr inh -67.9, HT1080 IDH1KD tx inconclusive, TGFb inhibitor inconclusive, HT1080NT lethal inconclusive
O=[N+]([O-])CC(c1ccccc1)c1c[nH]c2ccccc12 (stereo not given)	HT1080 IDH1KD tx 15µM, TGFb inhibitor inconclusive, HT1080NT lethal inconclusive
C/C(=N\NC(=O)C1CC1c1ccccc1)c1cccc([N+](=O)[O-])c1 (stereo not given)	TGFb inhibitor 11µM
COc1ccc(-c2csc3ncnc(Sc4nnnn4C)c23)cc1	Giardia kill inconclusive, TGFb inhibitor 18µM (no result: IL1B secr inh, HT1080 IDH1KD tx, HT1080NT lethal)
O=C(CCl)N1c2ccccc2SCC1c1ccccc1 (stereo not given)	IL1B secr inh -105, HT1080 IDH1KD tx 5.8µM, TGFb inhibitor inconclusive, HT1080NT lethal 4.6µM
CC(O)(c1cccc(F)c1)c1nc(-c2cccc(F)c2)cs1 (stereo not given)	HT1080 IDH1KD tx inconclusive, TGFb inhibitor 7.94µM, HT1080NT lethal inconclusive (no result: Giardia kill)
Cc1cccc(NCc2cccc3ccccc23)n1	none
CCC(=O)N1CCc2cc(S(=O)(=O)CCC(=O)Nc3ccc(OC)cc3)ccc21	none
CSc1nn(Cc2ccc(C)cc2)c(N)c1S(=O)(=O)c1ccccc1	TGFb inhibitor inconclusive (no result: Giardia kill, IL1B secr inh, HT1080 IDH1KD tx, HT1080NT lethal)
CCN1CCN(c2cc(-c3ccccc3)nc3cc(-c4cccc(F)c4)nn23)CC1	IL1B secr inh -62, HT1080 IDH1KD tx inconclusive, TGFb inhibitor inconclusive, HT1080NT lethal 23µM
Cc1ccc2cc(CN(Cc3ccco3)Cc3nnnn3Cc3ccco3)c(=O)[nH]c2c1	none (no result: IL1B secr inh, HT1080 IDH1KD tx, HT1080NT lethal)
COc1ccc(CCNC(=O)CN(c2ccc(C)cc2)S(=O)(=O)c2c(C)noc2C)cc1OC	none
Clc1cccc(Cl)c1CNCCCSc1ncccn1	none
Cc1ccc(OC(=O)c2cccc([N+](=O)[O-])c2)c(-n2nc3ccccc3n2)c1	none
CN1CCN(Cc2nc3ccccc3c(=O)n2Cc2nc(-c3cccc([N+](=O)[O-])c3)cs2)CC1	IL1B secr inh -78, HT1080 IDH1KD tx 23µM, TGFb inhibitor inconclusive, HT1080NT lethal 15µM
O=C(NCC(=O)N1CCN(c2ccccc2O)CC1)C1CCCCC1	none
CCc1cc(/C(Cc2ccccn2)=N\Nc2ccccc2)c(O)cc1O	IL1B secr inh -76, HT1080 IDH1KD tx inconclusive, TGFb inhibitor inconclusive
N#C/C(=C/c1ccc(-c2ccccc2[N+](=O)[O-])o1)C(N)=O	none
COc1ccc(C(=O)C2CCCN(C(=O)c3ccc(F)cc3)C2)cc1OC (stereo not given)	none
O=C(O)CCC(=O)N1CCN(S(=O)(=O)c2ccc3ccccc3c2)CC1	none
COc1cc2c(cc1C(F)(F)F)N(C(=O)Nc1cc(F)cc(-c3cccnc3)c1)CC2	HT1080 IDH1KD tx inconclusive, HT1080NT lethal 11µM (no result: HepG2 viability, Giardia kill, IL1B secr inh, TGFb inhibitor)
NNC(=O)c1cccc(S(=O)(=O)Nc2cccc(C(F)(F)F)c2)c1	none
CC(=O)c1ccc(N2CCN(C(=S)Nc3ccc(Oc4ccccc4)cc3)CC2)cc1	IL1B secr inh -66, HT1080 IDH1KD tx inconclusive, TGFb inhibitor inconclusive
COc1ccc(NC2CCCN(C(=O)CCCn3cncn3)C2)cc1OC (stereo not given)	none
FC(F)(F)c1cnc(NNC(=S)Nc2ccc(Cl)cc2)c(Cl)c1	IL1B secr inh -99, HT1080 IDH1KD tx inconclusive, TGFb inhibitor 2.8µM, HT1080NT lethal inconclusive
NS(=O)(=O)c1ccc(CCNC(=O)c2ccc(S(=O)(=O)N3CCCCC3)cc2)cc1	none
NNC(=O)CC(=O)NC1(Cc2ccc(O)cc2)CCCCC1	none
CC(=O)C1=C(C)NC(SCC(=O)c2ccc(Cl)cc2)=C(C#N)C1c1ccco1 (stereo not given)	IL1B secr inh -62, HT1080 IDH1KD tx inconclusive, HT1080NT lethal inconclusive
COc1cccc(-c2cc3nc(-c4ccccc4)cc(N4CCCC(O)C4)n3n2)c1 (stereo not given)	IL1B secr inh inconclusive, HT1080 IDH1KD tx inconclusive, TGFb inhibitor 13µM, HT1080NT lethal inconclusive
CCOC(=O)c1c(-c2ccccc2)csc1NC(=O)C(C)NCCCN1CCOCC1 (stereo not given)	IL1B secr inh -53, HT1080 IDH1KD tx inconclusive, HT1080NT lethal inconclusive
CCCCC(=O)Nc1ccc(C(=O)c2ccccc2)cc1	IL1B secr inh -60
COc1ccccc1NC(=O)CSC1=NCCN1	none

Source: PubChem (National Center for Advancing Translational Sciences (NCATS))
